A selection: hits, their analogues and other compounds. The true share with any hit is near 3.1%.
LGR2 antag: blocks bursicon-induced cAMP signaling via Drosophila LGR2; HEK293 LGR2, CRE-luciferase, bursicon-stimulated, 4 h; inhibition, % at 9.99 µM; 380,000 tested, 0.35% active; AID 720647;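 active = drop in luminescence signal, shown as inhibition above about 50% in the replicate tests, limit read from the data, passing the limit was not always enough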;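 also: agonist challenge used bursicon conditioned medium at about half maximal strength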
TROY NFkB inh: blocks TROY-dependent signaling in reporter cells; Q293 LMP1-TROYcd NF-kB luciferase reporter, 4 h; inhibition, % at 10 µM; AID 1347056; 360,000 tested, 0.98% active;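 active = compounds whose plate-normalised and pattern-corrected inhibition of the luciferase reporter signal at the single screening dose is 50% or more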
TWEAK Fn14 block: TWEAK-Fn14 signaling inhibition; TWEAK-stimulated Fn14 reporter cells, luciferase luminescence, 8 h; inhibition, % at 10 µM; 360,000 tested, 2% active; in the data active = inhibition above about 50%
EBV LMP1 NFkB: Epstein-Barr LMP1 NF-kappaB reporter inhibition. LMP1-induced NF-kappaB luciferase reporter cells, luminescence. 350,000 tested, 0.69% active. inhibition, % at 12.5 µM. AID 504558; in the data active = inhibition above about 41%
EWS-Fli inh: EWS/Fli transcriptional activity inhibition | A673 NR0B1-luciferase reporter, viability-normalised | inhibition, % at 12.6 µM | 350,000 tested, 0.67% active;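 active = mean inhibition of at least 50% after viability correction, with every replicate also passing that limit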;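 also: firefly luciferase signal divided by Alamar Blue viability fluorescence both relative to DMSO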
PAX8 inh HTS: lowers PAX8-driven luciferase in RMG-I cells | AID 652154 | 360,000 tested, 1.2% active | RMG-I TPO-luciferase reporter, SteadyGlo, 24 h | inhibition, % at 12.6 µM;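 active = mean replicate inhibition at least 60% with every replicate also reaching 60%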;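 also: luciferase light reporting Pax8 driven TPO promoter activity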
Of the large screens only hits and unclear results are named; the others gave an inactive call; ! = a repeat was not active.

O=C(/C=C/c1cccc(Br)c1)N1CCN(c2cccc(C(F)(F)F)c2)CC1	none (no result: EWS-Fli inh)
CNC(=O)C[C@H]1CC[C@H]2[C@@H](COc3ccc(NC(=O)c4ccc(C#N)cc4)cc3C(=O)N2C)O1	none (no result: TROY NFkB inh, TWEAK Fn14 block, EBV LMP1 NFkB)
OCCCNc1ncnc2c1cnn2-c1ccc(Cl)cc1	TWEAK Fn14 block 68
CC(C)CCn1c(SCC(=O)N2CC(=O)Nc3ccccc32)nc2scc(-c3cccs3)c2c1=O	none (no result: LGR2 antag, EWS-Fli inh, PAX8 inh HTS)
Cc1csc2c(N3CCN(C(=O)NC(C)(C)C)CC3)ncnc12	none
N#Cc1cc2c(nc1SCC(=O)N1CCOCC1)CCCCC2	TROY NFkB inh 81, TWEAK Fn14 block 95 (no result: LGR2 antag, EWS-Fli inh, PAX8 inh HTS)
CN(C(=O)COC(=O)C1CCN(S(=O)(=O)c2c(Cl)cccc2Cl)CC1)C1CCS(=O)(=O)C1 (stereo unspecified)	PAX8 inh HTS 113
CC(C)Nc1ccc(Nc2ccnc3cc4ccccc4cc23)cc1	LGR2 antag 74, PAX8 inh HTS 97
O=C(c1ccccc1)N1CC(=O)N2[C@H](C1)[C@@H](c1ccc(C#CC3CC3)cc1)[C@@H]2CO	none (no result: TROY NFkB inh, TWEAK Fn14 block, EBV LMP1 NFkB)
Cn1nc(-c2ccc(Cl)cc2)c2cc(C(=O)N3CCN(c4ccccn4)CC3)sc21	TROY NFkB inh 51.6, TWEAK Fn14 block 78.6 (no result: LGR2 antag, EWS-Fli inh, PAX8 inh HTS)
COc1ccc(S(=O)(=O)Nc2ccc3c(c2)C(=O)N([C@H](C)CO)C[C@H](C)[C@H](CN(C)Cc2ccc4c(c2)OCO4)O3)cc1	none (no result: TROY NFkB inh, TWEAK Fn14 block, EBV LMP1 NFkB)
COc1cc2[nH]c(=O)n(CCC(=O)N3CCc4ccccc4C3)c(=O)c2cc1OC	none (no result: LGR2 antag, EWS-Fli inh)
C[C@@H]1CCCCO[C@H](CN(C)S(=O)(=O)c2cn(C)cn2)[C@H](C)CN([C@@H](C)CO)C(=O)c2cc(NS(=O)(=O)c3ccccc3)ccc2O1	none (no result: TROY NFkB inh, TWEAK Fn14 block, EBV LMP1 NFkB)
Cc1ccc(S(=O)(=O)N(C)C[C@H]2Oc3ccc(NC(=O)Cn4cnnn4)cc3C(=O)N([C@@H](C)CO)C[C@@H]2C)cc1	none (no result: TROY NFkB inh, TWEAK Fn14 block, EBV LMP1 NFkB, PAX8 inh HTS)
O=C(CCl)Nc1cccc(S(=O)(=O)NC2=NCCCCC2)c1	EWS-Fli inh 62
COC(=O)C1C2CC3c4[nH]c5cc(OC)ccc5c4CCN3CC2CC(OC(=O)CC(C)=O)C1OC (stereo unspecified)	none
COc1cccc(C(=O)O/N=C(\N)c2ccccn2)c1	LGR2 antag 101, TROY NFkB inh 79, TWEAK Fn14 block 101, EBV LMP1 NFkB 68
c1ccc(-c2cc(-c3nc4ccccc4[nH]3)c3ccccc3n2)cc1	TWEAK Fn14 block 55 (no result: LGR2 antag)
CCCC#Cc1ccc2c(c1)O[C@H](CN(C)Cc1ccncc1)[C@H](C)CN([C@H](C)CO)S2(=O)=O	none (no result: TROY NFkB inh, TWEAK Fn14 block, EBV LMP1 NFkB, PAX8 inh HTS)
CNC[C@@H](CC1CCCCC1)NC[C@H](CC(C)C)NCCc1cccc(C(F)(F)F)c1	LGR2 antag 102.7, PAX8 inh HTS 113.1
Cc1c(C(=O)N2CCOCC2)sc2nc(-c3ccccc3)cn12	none (no result: LGR2 antag, EWS-Fli inh)
CCC(=O)N1[C@@H]2c3ccc(C4=CCCC4)c(=O)n3C[C@@H]2[C@@H](CO)[C@@H]1C(=O)NC1CCCC1	none (no result: TROY NFkB inh, TWEAK Fn14 block, EBV LMP1 NFkB, PAX8 inh HTS)
COc1ccccc1NC(=O)N1C[C@@H]2N[C@H](C1)C2c1ccc(-c2cccc(C#N)c2)cc1 (stereo partly specified)	EWS-Fli inh 52.9! (no result: TROY NFkB inh, TWEAK Fn14 block, EBV LMP1 NFkB)
COC(=O)C[C@@H]1CC[C@H]2[C@@H](COc3ccc(NC(=O)c4cccc(OC)c4)cc3C(=O)N2C)O1	none (no result: TROY NFkB inh, TWEAK Fn14 block, EBV LMP1 NFkB)
COc1cccc2oc3cc(C#Cc4ccccn4)ccc3c(=O)c12	none (no result: TROY NFkB inh, TWEAK Fn14 block, EBV LMP1 NFkB)
CCCN1C[C@@H](C)[C@@H](OC)CN(C)C(=O)c2cc(NC(=O)CC(F)(F)F)ccc2OC[C@@H]1C	none (no result: TROY NFkB inh, TWEAK Fn14 block, EBV LMP1 NFkB)
O=C(c1ccc(Br)cc1)c1cc([N+](=O)[O-])ccc1N1CCOCC1	none
O=C(Nc1nc2ccccc2[nH]1)c1ccc(OC(F)F)cc1	none
CN(C)CCCN(C(=O)CCc1ccccc1)c1nc2c(F)cccc2s1	none (no result: EWS-Fli inh, PAX8 inh HTS)
CCOc1ccc(Nc2nc(N)c3ccccc3n2)cc1	LGR2 antag 96, TROY NFkB inh 61, TWEAK Fn14 block 92, EBV LMP1 NFkB 53, EWS-Fli inh 69
CCOC(=O)c1nn(-c2ccccc2)cc1O	none
CCCOc1ccc(C(=O)C(CN2CCCC2)c2ccccc2)cc1 (stereo unspecified)	EWS-Fli inh 61
CN1/C(=C\C(=O)Nc2ccc(Br)cc2)C(C)(C)c2ccccc21	none
CCN(CC)S(=O)(=O)c1ccc(NC(=O)c2ccc(N(C)S(C)(=O)=O)cc2)cc1	TWEAK Fn14 block 50.1 (no result: LGR2 antag, EWS-Fli inh, PAX8 inh HTS)

From PubChem BioAssay
